Laboratory results: PubChem BioAssay (NCI)
Values joined by “and” are separate entries in the source; they are usually repeats but may differ in a detail not shown here. Identical values can stand only once. The panel holds about 79,000 compounds, 15% with a hit somewhere; the sample as a whole holds those more often. Where a structure was tested more than once in an assay, its records may differ in their call. Active and inactive are the calls of the source. No stated cut-off is given here; in the data, active means growth inhibition above about 70%; inactive means the rest.

What was measured:
[1] = NCI Yeast Anticancer Drug Screen. Data for the mec2-1 strain (AID 157); conditions: S. cerevisiae mec2-1 strain, stronger effect = higher value
Outline: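 Using mec2-1 yeast: add compound, measure growth, express inhibition versus vehicle-treated cultures.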

[2] = NCI Yeast Anticancer Drug Screen. Data for the rad14 strain (AID 159);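 further: 0% = growth of vehicle-treated control cultures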; conditions: S. cerevisiae rad14 strain growth inhibition, stronger effect = higher value
Outline: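 Yeast cells carrying a defined DNA-repair defect were exposed to compounds, and growth inhibition was calculated relative to vehicle-treated control cultures.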

[3] = NCI Yeast Anticancer Drug Screen. Data for the sgs1 mgt1 strain (AID 161);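 further: 0% = growth of cultures given vehicle only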; conditions: S. cerevisiae sgs1 mgt1 strain, stronger effect = higher value
Outline: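 Growth of a repair-deficient yeast mutant was monitored after compound treatment and expressed as inhibition relative to vehicle-treated cultures.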

[4] = NCI Yeast Anticancer Drug Screen. Data for the CLN2oe strain (AID 163);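 further: 0% = growth of vehicle-only control cultures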; conditions: S. cerevisiae CLN2oe strain, stronger effect = higher value
Outline: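 Whole-cell yeast growth assay. A strain engineered for altered cell-cycle control received compound, and inhibition relative to vehicle-treated cultures was recorded.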

[5] = NCI Yeast Anticancer Drug Screen. Data for the cln2 rad14 strain (AID 165);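 further: 0% = growth equal to vehicle treated cultures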; conditions: S. cerevisiae cln2 rad14 strain, stronger effect = higher value
Outline: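 Yeast strain cln2 rad14, bearing defects in cell cycle control and DNA repair, serves as the test system; values reflect growth inhibition compared with vehicle.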

[6] = NCI Yeast Anticancer Drug Screen. Data for the bub3 strain (AID 167); conditions: S. cerevisiae bub3 mutant strain, stronger effect = higher value
Outline: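 Compounds were applied to a genetically altered yeast strain carrying a cell-cycle control defect. Growth inhibition was scored against vehicle-treated controls.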

[7] = NCI Yeast Anticancer Drug Screen. Data for the wt2 strain (AID 169);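 further: 0% = growth of vehicle-treated yeast cultures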; conditions: S. cerevisiae wt2 strain growth inhibition, stronger effect = higher value
Outline: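 Treated yeast vs. vehicle-treated yeast: growth inhibition determined.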

[8] = NCI Yeast Anticancer Drug Screen. Data for the mlh1 strain (AID 171);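 further: 0% = growth of vehicle-treated control cultures of the same strain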; conditions: S. cerevisiae mlh1 strain growth inhibition, stronger effect = higher value
Outline: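 A yeast strain with a defined genetic lesion serves as the test organism. Cultures receive compound or vehicle, and growth is measured.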

[9] = NCI Yeast Anticancer Drug Screen. Data for the sgs1 strain (AID 173);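 further: 0% = growth of vehicle-only control cultures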; conditions: S. cerevisiae sgs1 mutant, stronger effect = higher value
Outline: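 A genetically defined yeast mutant is incubated with the test compound, and its growth is compared to that of the same strain given vehicle.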

[10] = NCI Yeast Anticancer Drug Screen. Data for the mlh1 rad18 strain (AID 175); conditions: S. cerevisiae mlh1 rad18 strain growth inhibition, stronger effect = higher value
Outline: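 Steps: expose repair-defective yeast to compound; measure growth; express inhibition against vehicle-treated controls.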

[11] = NCI Yeast Anticancer Drug Screen. Data for the rad18 strain (AID 177); conditions: S. cerevisiae rad18 mutant growth inhibition, stronger effect = higher value
Outline: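 Measured value is growth inhibition of a yeast strain bearing a DNA repair alteration, referenced to vehicle-treated cells.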

[12] = NCI Yeast Anticancer Drug Screen. Data for the rad52 strain (AID 147);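 further: 0% = growth of vehicle-treated control cultures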; conditions: S. cerevisiae rad52 mutant growth inhibition, stronger effect = higher value
Outline: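 Here a repair-compromised yeast strain receives each compound; its growth is then quantified and normalised to vehicle-only controls.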

[13] = NCI Yeast Anticancer Drug Screen. Data for the rad50EPP+ strain (AID 151);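 further: 0% = growth of vehicle-treated control cultures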; conditions: S. cerevisiae rad50 mutant strain, stronger effect = higher value
Outline: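 Read-out is yeast growth inhibition relative to vehicle; cells used were the rad50EPP+ strain.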

[14] = NCI Yeast Anticancer Drug Screen. Data for the mgt1 strain (AID 153); conditions: S. cerevisiae mgt1 mutant growth inhibition, stronger effect = higher value
Outline: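 Measured: inhibition of mgt1 yeast growth by compound, normalized to vehicle-treated cultures.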

[15] = NCI Yeast Anticancer Drug Screen. Data for the rad50 strain (AID 155);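 further: 0% = growth of vehicle-only cultures of the same strain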; conditions: S. cerevisiae rad50 strain growth inhibition, stronger effect = higher value
Outline: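 Yeast carrying a defined DNA repair defect were exposed to test compounds, and growth was compared with vehicle-treated controls to give percent inhibition.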

[16] = NCI Yeast Anticancer Drug Screen. Data for the wt1 strain (AID 149);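 further: 0% = growth of vehicle-treated wt1 cultures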; conditions: S. cerevisiae wt1 strain (SPY 50644) growth inhibition, stronger effect = higher value
Outline: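 Yeast wt1 strain exposed to compounds; growth inhibition measured relative to vehicle-treated controls.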

[17] = at 5.0 µM (retest, dose inferred, filed as 0.5)
[18] = at 50.0 µM (retest, dose inferred, filed as 5.0)

Measured: growth inhibition

O=C1Nc2ccccc2/C1=C/c1ccccc1
15.8% (inactive) and 98% (active): [6]; at 50.0 µM
63.5% (inactive) and 96.8% (active): [10]; at 50.0 µM
57.1% (inactive) and 96.2% (active): [3]; at 50.0 µM
inactive: [1]; at 100.0 µM 51% | [2]; at 1.2 µM -4% | [2]; at 3.7 µM 6% | [2]; at 11.0 µM -2% | [2]; at 33.0 µM 14% | [3]; [17] -69% and -10% | [3]; [18] -52% and 29% | [4]; at 1.2 µM -9% | [4]; at 3.7 µM -9% | [4]; at 11.0 µM -12% | [4]; at 33.0 µM -1% | [4]; at 100.0 µM 17% | [5]; [17] -67% and -49% | [5]; [18] -83% and -8% | [6]; at 1.2 µM -9% | [6]; at 3.7 µM -14% | [6]; [17] -46% and -21% | [6]; at 11.0 µM -5% | [6]; at 33.0 µM 9% | [6]; [18] -62% and 22% | [6]; at 100.0 µM 51% | [7]; at 1.2 µM -3% | [7]; at 3.7 µM -3% | [7]; at 11.0 µM 2% | [7]; at 33.0 µM 35% | [8]; at 1.2 µM -5% | [8]; at 3.7 µM 10% | [8]; at 11.0 µM -5% | [8]; at 33.0 µM 30% | [9]; at 1.2 µM 0% | [9]; at 3.7 µM 2% | [9]; at 11.0 µM 10% | [9]; at 33.0 µM 47% | [10]; [17] -122% and -22% | [10]; [18] -79% and 51% | [11]; at 1.2 µM 0% | [11]; at 3.7 µM -1% | [11]; at 11.0 µM 8% | [11]; at 33.0 µM 52%
-40.7% (inactive) and 70.8% (active): [5]; at 50.0 µM
active: [2]; at 100.0 µM 73% | [7]; at 100.0 µM 88% | [8]; at 100.0 µM 81% | [9]; at 100.0 µM 84% | [11]; at 100.0 µM 86%

O=[N+]([O-])c1cccc2nc3ccccc3c(NCCC[N+]3([O-])CCCCC3)c12
inactive: [12]; at 1.2 µM 20% | [12]; at 3.7 µM 47% | [13]; at 1.2 µM 10% | [13]; at 3.7 µM 36% | [14]; at 1.2 µM 0% | [14]; at 3.7 µM 1% | [14]; at 11.0 µM 5% | [14]; at 33.0 µM 7% | [14]; at 100.0 µM 56% | [15]; at 1.2 µM 4% | [15]; at 3.7 µM 16% | [15]; [17] 67% | [15]; at 11.0 µM 47% | [1]; at 1.2 µM 1% | [1]; at 3.7 µM 8% | [1]; [17] 39% | [1]; at 11.0 µM 35% | [2]; at 1.2 µM 6% | [2]; at 3.7 µM 28% | [4]; at 1.2 µM -2% | [4]; at 3.7 µM -5% | [4]; at 11.0 µM 46% | [6]; at 1.2 µM -13% | [6]; at 3.7 µM -8% | [6]; [17] -4% | [6]; at 11.0 µM 34% | [6]; at 50.0 µM 38.7% | [7]; at 1.2 µM 0% | [7]; at 3.7 µM 6% | [7]; at 11.0 µM 25% | [8]; at 1.2 µM 0% | [8]; at 3.7 µM 2% | [8]; at 11.0 µM 8% | [8]; at 33.0 µM 28% | [8]; at 100.0 µM 66% | [9]; at 1.2 µM 40%
active: [12]; at 11.0 µM 80% | [12]; at 33.0 µM 90% | [12]; at 100.0 µM 94% | [13]; at 11.0 µM 77% | [13]; at 33.0 µM 93% | [13]; at 100.0 µM 96% | [15]; at 33.0 µM 82% | [15]; [18] 93% | [15]; at 50.0 µM 81.3% | [15]; at 100.0 µM 91% | [1]; at 33.0 µM 86% | [1]; [18] 98% | [1]; at 50.0 µM 96% | [1]; at 100.0 µM 96% | [2]; at 11.0 µM 86% | [2]; at 33.0 µM 95% | [2]; at 100.0 µM 98% | [3]; [17] 78% | [3]; [18] 96% | [3]; at 50.0 µM 93.5% | [4]; at 33.0 µM 85% | [4]; at 100.0 µM 94% | [5]; [17] 95% | [5]; [18] 98% | [5]; at 50.0 µM 97.1% | [6]; at 33.0 µM 82% | [6]; [18] 86% | [6]; at 100.0 µM 87% | [7]; at 33.0 µM 85% | [7]; at 100.0 µM 96% | [9]; at 3.7 µM 70% | [9]; at 11.0 µM 84% | [9]; at 33.0 µM 91% | [9]; at 100.0 µM 93% | [10]; [17] 84% | [10]; [18] 98% | [10]; at 50.0 µM 94.4% | [11]; at 1.2 µM 93% | [11]; at 3.7 µM 95% | [11]; at 11.0 µM 96% | [11]; at 33.0 µM 96% | [11]; at 100.0 µM 96%

CNCCCNc1c2ccccc2nc2cccc([N+](=O)[O-])c12
active: [12]; at 1.2 µM 83% | [12]; at 3.7 µM 85% | [12]; at 11.0 µM 90% | [12]; at 33.0 µM 94% | [12]; at 100.0 µM 96% | [16]; at 11.0 µM 77% | [16]; at 33.0 µM 92% | [16]; at 100.0 µM 97% | [14]; at 11.0 µM 72% | [14]; at 33.0 µM 94% | [14]; at 100.0 µM 97% | [15]; at 1.2 µM 73% | [15]; at 3.7 µM 82% | [15]; [17] 77% | [15]; at 11.0 µM 91% | [15]; at 33.0 µM 93% | [15]; [18] 95% | [15]; at 50.0 µM 84.8% | [15]; at 100.0 µM 96% | [1]; at 3.7 µM 87% | [1]; [17] 89% | [1]; at 11.0 µM 92% | [1]; at 33.0 µM 95% | [1]; [18] 97% | [1]; at 50.0 µM 91% | [1]; at 100.0 µM 97% | [2]; at 1.2 µM 84% | [2]; at 3.7 µM 93% | [2]; at 11.0 µM 96% | [2]; at 33.0 µM 96% | [2]; at 100.0 µM 97% | [3]; [17] 87% | [3]; [18] 96% | [3]; at 50.0 µM 91.2% | [4]; at 11.0 µM 80% | [4]; at 33.0 µM 93% | [4]; at 100.0 µM 97% | [5]; [17] 77% | [5]; [18] 95% | [5]; at 50.0 µM 91.3% | [6]; at 11.0 µM 92% | [6]; at 33.0 µM 98% | [6]; [18] 96% | [6]; at 50.0 µM 85.8% | [6]; at 100.0 µM 99% | [7]; at 11.0 µM 86% | [7]; at 33.0 µM 97% | [7]; at 100.0 µM 99% | [8]; at 11.0 µM 72% | [8]; at 33.0 µM 94% | [8]; at 100.0 µM 97% | [9]; at 3.7 µM 84% | [9]; at 11.0 µM 92% | [9]; at 33.0 µM 92% | [9]; at 100.0 µM 95% | [10]; [17] 88% | [10]; [18] 96% | [10]; at 50.0 µM 85.3% | [11]; at 1.2 µM 92% | [11]; at 3.7 µM 95% | [11]; at 11.0 µM 93% | [11]; at 33.0 µM 95% | [11]; at 100.0 µM 96%
inactive: [16]; at 1.2 µM 2% | [16]; at 3.7 µM 28% | [14]; at 1.2 µM 18% | [14]; at 3.7 µM 42% | [1]; at 1.2 µM 41% | [4]; at 1.2 µM -1% | [4]; at 3.7 µM 28% | [6]; at 1.2 µM -12% | [6]; at 3.7 µM 38% | [6]; [17] 21% | [7]; at 1.2 µM 2% | [7]; at 3.7 µM 23% | [8]; at 1.2 µM 18% | [8]; at 3.7 µM 42% | [9]; at 1.2 µM 67%
